Bioassay records from PubChem.
This is a sample that favours compounds with a hit; in the whole collection about 19% have one here.
KB-3-1 cytotox: KB-3-1 parental cell cytotoxicity. AID 1347075. KB-3-1 viability, CellTiter-Glo ATP luminescence, 72 h. 400,000 tested, 1.4% active. Potency, µM (doses to about 46.1 µM), actives largely listed as cytotoxic; further: nearly all actives have a fitted effect of over 60% in size
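Luminescent ATP read-out (CellTiter-Glo) measures survival of drug-naive KB-3-1 cells after 72 h compound exposure at 37 °C. Titration series was screened from lowest to highest concentration, with DMSO vehicle plates as background controls.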
TDP1 cell noCPT: qHTS for Inhibitors of human tyrosyl-DNA phosphodiesterase 1 (TDP1): qHTS in cells in absence of CPT | DT40 Tdp1-/- hTDP1 cells, no CPT, ATP luminescence, 48 h | 420,000 tested, 15% active | Potency, µM (doses to about 46.2 µM), usual class: inhibitors; further: nearly all actives have a fitted effect of over 55% in size
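Stably hTDP1-transfected Tdp1-null chicken DT40 cells were treated with library compounds minus camptothecin and grown for at least 48 hr at 37 °C, after which cellular ATP was quantified by luminescence.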
HT1080 IDH1KD tx: HT-1080 IDH1 knockdown cell toxicity (counter line) | HT-1080 IDH1 knockdown viability, ATP luminescence, 48 h | Potency, µM (top dose mostly 46.1 µM), hits mostly cytotoxic | 360,000 tested, 2% active
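CellTiter-Glo luminescence after 48 h compound exposure at 37 degrees C of IDH1-knockdown HT-1080 cells in 5% FBS RPMI. %Activity scaled between DMSO wells and cell-free media wells, with curves fitted and assigned curve classes.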
HT1080NT lethal: kills 2HG-producing HT-1080-NT fibrosarcoma cells. HT-1080-NT fibrosarcoma viability, CellTiter-Glo ATP luminescence, 48 h. Potency, µM (doses to about 46.1 µM), actives largely listed as cytotoxic. 360,000 tested, 1.6% active. AID 686970;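 further: NT is the 2HG producing partner of a matched IDH1 knockdown line; nearly all actives have a fitted effect of over 55% in size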
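Toxicity toward the 2HG-producing NT line was scored as %Activity, normalised to DMSO and no-cell wells, from CellTiter-Glo luminescence after 48 hours' treatment.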
KB-V1 MDR tox: kills drug-selected multidrug resistant KB-V1 cells | KB-V1 MDR cells viability, CellTiter-Glo, 72 h | Potency, µM (doses to about 46.1 µM), usual class: cytotoxic | 400,000 tested, 3.4% active; further: nearly all actives have a fitted effect of over 60% in size
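Potencies derive from concentration-effect curves fitted to normalized luminescence (CellTiter-Glo) of KB-V1 cells treated for 72 h at 37 degrees C in phenol-red-free DMEM containing 10% FBS.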
TDP1 cell CPT: DT40-hTDP1 cell growth loss with CPT | chicken DT40 Tdp1-/-;hTDP1 cells + 20 nM CPT, ATP luminescence, 48 h | Potency, µM (highest dose often 46.2 µM), actives largely listed as inhibitors | AID 686979 | 420,000 tested, 12% active; further: nearly all actives have a fitted effect of over 55% in size
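Chicken DT40 Tdp1-/- cells complemented with human TDP1, 400 cells/well, exposed to compounds plus 20 nM camptothecin for at least 48 h at 37 C; viability read as ATP content by CellTiter-Glo luminescence.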
Large screens that a line does not name were inactive. The call rests on the fitted dose curve; in most records, active means well fitted curve in the direction sought with a large enough effect; inconclusive means small, poorly fitted or top-dose-only effect, or another doubt; inactive means no such curve, though single readings can be large; an effect the other way counts as inactive or inconclusive.

OC(CNCc1ccco1)Cn1c2ccc(Br)cc2c2cc(Br)ccc21 (configuration not stated)	TDP1 cell noCPT 18.4µM, HT1080 IDH1KD tx inconclusive, HT1080NT lethal inconclusive, TDP1 cell CPT 14.6µM
COc1cc(-c2nc(Cn3nnc(C(=O)Nc4cc(C)cc(C)c4)c3C)c(C)o2)cc(OC)c1OC	TDP1 cell noCPT 12µM, TDP1 cell CPT inconclusive (no result: HT1080 IDH1KD tx, HT1080NT lethal)
Cc1ccc(Cc2c(-c3ccco3)nc3c4ccccc4ccn23)cc1	TDP1 cell noCPT 15µM, HT1080 IDH1KD tx 21µM, HT1080NT lethal 23µM, KB-V1 MDR tox inconclusive, TDP1 cell CPT 18µM
Oc1cccc2oc(=S)[nH]c12	none
Cc1ccccc1OCCn1c(CCNC(=O)C(C)C)nc2ccccc21	TDP1 cell noCPT inconclusive
COc1cccc(C(C)(O)c2nc(-c3cccc(C#N)c3)cs2)c1 (configuration not stated)	TDP1 cell noCPT 13µM, KB-V1 MDR tox inconclusive, TDP1 cell CPT 18.4µM
Cc1ccc(Sc2c(C)nn(C(C)(C)C)c2OC(=O)CC(C)C)cc1	TDP1 cell noCPT inconclusive, TDP1 cell CPT inconclusive (no result: HT1080 IDH1KD tx, HT1080NT lethal)
CCOC(=O)c1ccc(S(=O)(=O)N2CC(=O)Nc3ccccc32)cc1	TDP1 cell noCPT 18µM, TDP1 cell CPT 18µM
Cc1ccc(C2(c3noc(CN4CCOCC4)n3)CCCC2)cc1	none
CCC1CCCCN1C(=O)CSc1nnc(-c2ccc3c(c2)OCCO3)o1 (configuration not stated)	none
Cc1ccccc1C(=O)N1CCC(C(=O)Nc2ccc(S(=O)(=O)N3CCOCC3)cc2)CC1	KB-3-1 cytotox inconclusive, TDP1 cell noCPT inconclusive, KB-V1 MDR tox inconclusive, TDP1 cell CPT inconclusive
O=C(NCc1ccncc1)c1cccc(S(=O)(=O)Nc2ccc(SC(F)F)cc2)c1	TDP1 cell noCPT inconclusive, HT1080NT lethal inconclusive
COc1ccc(CN2CCCC(n3cc(C(=O)NC4CCCC4)nn3)C2)c2ccccc12 (configuration not stated)	none (no result: KB-3-1 cytotox, HT1080 IDH1KD tx, HT1080NT lethal, KB-V1 MDR tox)
CN(C)CCCNC(=O)c1ccc(-c2nc(-c3ccc(Cl)cc3)cs2)cc1	KB-3-1 cytotox inconclusive, TDP1 cell noCPT 21µM, HT1080 IDH1KD tx inconclusive, KB-V1 MDR tox inconclusive, TDP1 cell CPT 16µM
Cc1ccc(S(=O)(=O)N2CCN(S(=O)(=O)c3ccccc3)C2c2ccc(N(C)C)cc2)cc1 (configuration not stated)	TDP1 cell noCPT inconclusive, TDP1 cell CPT 16µM
Cc1csc(NC(=O)CSCc2c(C)noc2C)n1	none
CCN(CC)c1ccc(C(=O)NNC(=O)CCl)cc1	KB-3-1 cytotox inconclusive, TDP1 cell noCPT inconclusive, HT1080 IDH1KD tx inconclusive, TDP1 cell CPT 16µM
Cc1ccc(CNC(=O)[C@H]2O[C@@H](n3cnc4c(N)ncnc43)[C@H](O)[C@@H]2O)o1	none
CCCn1c(C)cc(C(=O)COC(=O)c2cc(S(=O)(=O)NCC(C)C)c(Cl)cc2Cl)c1C	TDP1 cell noCPT 15µM, KB-V1 MDR tox inconclusive, TDP1 cell CPT inconclusive
COc1ccc(N2CCN(CCCNC(=O)c3cc(Nc4ccc(OC)cc4OC)nc4ccccc34)CC2)cc1	TDP1 cell noCPT 20.6µM, KB-V1 MDR tox inconclusive, TDP1 cell CPT 23.1µM (no result: HT1080 IDH1KD tx, HT1080NT lethal)
Brc1ccc2nc(-c3ccco3)c(Cc3ccccc3)n2c1	TDP1 cell noCPT inconclusive, HT1080 IDH1KD tx inconclusive, HT1080NT lethal inconclusive, TDP1 cell CPT inconclusive
CCC(=O)Nc1ccc(-c2nn3c(C)nnc3s2)cc1C	KB-3-1 cytotox inconclusive
